Some test systems named below: SK-MEL-2 melanoma; UO-31 renal; TK-10 renal; ACHN renal; CAKI-1 renal; A498 renal; MOLT-4 leukemia; SR leukemia; RPMI-8226 leukemia; OVCAR-8 ovarian; OVCAR-5 ovarian; SK-OV-3 ovarian; IGROV1 ovarian; OVCAR-3 ovarian; HS 578T breast; NCI/ADR-RES ovarian; SN12C renal; CCRF-CEM leukemia; OVCAR-4 ovarian.
Experiment in all cases: NCI-60 one-dose screen, 48 h (100 = growth as untreated, 0 = no growth, -100 = all killed)
Details in all cases: 10 µM unless noted

About 83,000 compounds went through this panel and 20% of them were active in at least one assay; those are over-represented in the sample as a whole.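 Step 1: grow cells in 96-well plates. Step 2: add test compound at a single concentration. Step 3: incubate 48 h. Step 4: record percent growth.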 Values without a mark were called inactive. The source made the active and inactive calls. The calls were made as follows: active = growth percent below 10; inactive = the rest.

For `CC1(C)[C@@H](O[C@@H]2OC[C@@H](O[C@@H]3O[C@H](CO)[C@@H](O)[C@H](O)[C@H]3O[C@@H]3OC[C@@H](O)[C@H](O)[C@H]3O)[C@H](O)[C@H]2O[C@@H]2O[C@H](CO)[C@@H](O)[C@H](O)[C@H]2O)CC[C@]2(C)[C@H]3CC[C@]45OC[C@@]6(CC[C@](C)(C=O)C[C@H]64)[C@H](O)C[C@@]5(C)[C@]3(C)CC[C@@H]12`, the growth is -90.2% (active) in the test on SK-MEL-2 melanoma; -88.7% (active) in the test with UO-31 renal; -92.2% (active) with TK-10 renal; -93.7% (active) in the test with ACHN renal; -91.5% (active) in the test on CAKI-1 renal; -89.9% (active) with A498 renal. Further, the growth was -53.5% (active) in the test on MOLT-4 leukemia; -37% (active) in the test with SR leukemia; -44% (active) in the test on RPMI-8226 leukemia; -48.9% (active) in the test with OVCAR-8 ovarian; -76.8% (active) with OVCAR-5 ovarian; -98.4% (active) in the test on SK-OV-3 ovarian. The growth was -71.7% (active) with IGROV1 ovarian, -72.6% (active) in the test on OVCAR-3 ovarian, -31.2% (active) in the test on HS 578T breast and -21.7% (active) in the test on NCI/ADR-RES ovarian.

As for `O=C1/C(=C/c2ccc(O)c(O)c2)COc2ccc(-c3ccccc3)cc21`, the growth with SK-MEL-2 melanoma is 59%; in the test with SN12C renal it was 13.9%; in the test with UO-31 renal it was -64.6% (active); in the test with TK-10 renal, 25.8%; in the test with ACHN renal, 15.3%; in the test on CAKI-1 renal, 4.86% (active). Further, the growth in the test on A498 renal was 30.7%; with CCRF-CEM leukemia, 16.2%; with MOLT-4 leukemia, 10.9%; in the test on SR leukemia it was -20% (active); in the test on RPMI-8226 leukemia, -13.1% (active); with OVCAR-8 ovarian, 26.5%. The growth is 50.6% with OVCAR-5 ovarian; 26.6% in the test with OVCAR-4 ovarian; 81.1% with SK-OV-3 ovarian; -13.1% (active) in the test on IGROV1 ovarian; 20.2% in the test on OVCAR-3 ovarian; 15% in the test on HS 578T breast. Also, in the test with NCI/ADR-RES ovarian, the growth was 19.2%.

For `Cc1ncc(C(=O)Nc2ccc(CN3CCN(C)CC3)c(C(F)(F)F)c2)cc1C#Cc1cnc(N)c2ncccc12`, the growth with SK-MEL-2 melanoma was -29.8% (active); with UO-31 renal, -9.37% (active); in the test with TK-10 renal it was 46.3%; in the test on ACHN renal, 0.608% (active); in the test with CAKI-1 renal, 7.54% (active); in the test on A498 renal it was -6.89% (active). Besides, the growth with CCRF-CEM leukemia is -1.21% (active); in the test with MOLT-4 leukemia it was -24.9% (active); in the test with SR leukemia, -33.9% (active); in the test with RPMI-8226 leukemia, -26.2% (active); in the test with OVCAR-8 ovarian, -24.7% (active); in the test on OVCAR-5 ovarian, 49.8%. The growth was -6.15% (active) in the test with OVCAR-4 ovarian; 0.896% (active) in the test with SK-OV-3 ovarian; 10.4% in the test on IGROV1 ovarian; 55.4% with OVCAR-3 ovarian; 24.2% with HS 578T breast; 33.2% in the test with NCI/ADR-RES ovarian.

Turning to `O=c1nc(-c2ccccc2)c2cc(-c3ccc(C(F)(F)F)nc3)ccc2[nH]1`, the growth in the test with SK-MEL-2 melanoma is 103%; in the test on SN12C renal, 102%; in the test with UO-31 renal, 75.8%; in the test with TK-10 renal it was 99.9%; in the test on ACHN renal, 96.5%; in the test with CAKI-1 renal, 93.1%. For the same compound, the growth with A498 renal is 104%; in the test with CCRF-CEM leukemia, 46.5%; in the test with MOLT-4 leukemia, 83.3%; in the test on RPMI-8226 leukemia, 91.3%; in the test on OVCAR-8 ovarian, 106%; with OVCAR-5 ovarian, 97.6%. Besides, the growth with OVCAR-4 ovarian was 108%; with SK-OV-3 ovarian, 105%; in the test on IGROV1 ovarian, 111%; with OVCAR-3 ovarian, 96%; with HS 578T breast, 95.7%; in the test with NCI/ADR-RES ovarian it was 98.4%.

Regarding `CCCCCCCC/C=C\CCCCCCCCOc1ccc(CC(=O)NCC[N+]2(C)CCOCC2)cc1`, the growth is 112% in the test with SK-MEL-2 melanoma; 64.1% in the test on SN12C renal; 93.5% in the test with UO-31 renal; 44.7% in the test on TK-10 renal; 82.9% in the test on ACHN renal; 53.5% in the test with CAKI-1 renal. Also, the growth with A498 renal is 91.8%; with CCRF-CEM leukemia it was 53%; with MOLT-4 leukemia, 79.9%; in the test with SR leukemia, 71.7%; in the test with RPMI-8226 leukemia, 66.6%; with OVCAR-8 ovarian, 73%. For the same compound, the growth is 29.5% in the test on OVCAR-5 ovarian; 97.3% with OVCAR-4 ovarian; 98.8% in the test with SK-OV-3 ovarian; 5.35% (active) with IGROV1 ovarian; 98.1% with OVCAR-3 ovarian; 72.5% in the test with HS 578T breast. Also, the growth in the test with NCI/ADR-RES ovarian is 104%.

On to `O=C(/C=C(O)/C=C/c1cccc2[nH]ccc12)/C=C/c1cccc2[nH]ccc12`, for which the growth in the test with SK-MEL-2 melanoma was 85.9%; in the test on SN12C renal, 82.5%; with TK-10 renal it was 83.9%; in the test with ACHN renal, 84.4%; in the test on CAKI-1 renal, 74.6%; in the test with A498 renal, 112%. The growth in the test with CCRF-CEM leukemia was 65.4%; with MOLT-4 leukemia, 59.2%; in the test with SR leukemia, 10.3%; in the test on RPMI-8226 leukemia, 2.9% (active); in the test with OVCAR-8 ovarian, 72.6%; with OVCAR-5 ovarian, 99.7%. In addition, the growth in the test with OVCAR-4 ovarian is 91.7%; in the test with SK-OV-3 ovarian, 85.6%; in the test on IGROV1 ovarian, 70.3%; with OVCAR-3 ovarian, 103%; in the test on HS 578T breast, 91%; with NCI/ADR-RES ovarian, 87.6%.

Regarding `FC(F)(F)Oc1cccc(-c2cnc3ccc(-c4ccncc4)nn23)c1`, the growth is -21.7% (active) with SK-MEL-2 melanoma; 0.42% (active) in the test with UO-31 renal; 17.3% in the test on TK-10 renal; -0.133% (active) with ACHN renal; 7.75% (active) in the test on CAKI-1 renal; 23% in the test on A498 renal. For the same compound, the growth is 4.57% (active) in the test on CCRF-CEM leukemia; 4.08% (active) in the test on MOLT-4 leukemia; 4.36% (active) in the test with SR leukemia; 15.9% with RPMI-8226 leukemia; 14.3% in the test with OVCAR-8 ovarian; 16.5% in the test on OVCAR-5 ovarian. Moreover, the growth is 47% in the test with OVCAR-4 ovarian; -19.3% (active) in the test on SK-OV-3 ovarian; 12.1% with IGROV1 ovarian; 8.85% (active) with OVCAR-3 ovarian; 23.4% in the test with HS 578T breast; 11.6% with NCI/ADR-RES ovarian.

On to `COc1ccc(-c2n[nH]c(=O)c3nc(NC(=S)Nc4ccc(Oc5ccccc5)cc4)sc23)cc1`, for which the growth in the test on SK-MEL-2 melanoma was 98.6%; in the test on SN12C renal it was 100%; with UO-31 renal, 77.1%; in the test with TK-10 renal it was 92.8%; in the test on ACHN renal it was 105%; in the test with CAKI-1 renal, 87.3%. In addition, the growth in the test on A498 renal was 80.4%; with CCRF-CEM leukemia it was 81.2%; with MOLT-4 leukemia, 96.9%; with SR leukemia, 81.6%; in the test with RPMI-8226 leukemia it was 82.8%; with OVCAR-8 ovarian it was 86.5%. For the same compound, the growth in the test with OVCAR-5 ovarian was 104%; in the test on OVCAR-4 ovarian, 95%; in the test on SK-OV-3 ovarian, 94.9%; with IGROV1 ovarian, 104%; with OVCAR-3 ovarian it was 105%; in the test with HS 578T breast it was 97.7%. The growth with NCI/ADR-RES ovarian is 108%.
